In PubChem BioAssay AID1159580 (chemical genetic matrix, 2015):
The campaign covered roughly 5,500 compounds. About 2,000 (36%) were called active. Not shown: some 18% with an inconclusive outcome. The list shows a part of the results. Unmarked numbers belong to inactive results. No stated cut-off is given here; in the data, active means normalized growth mostly below about 0.91 (no sharp cut-off); inconclusive means no clear call, values can overlap the other calls; inactive means mostly above about 0.92.

Experiment: chemical genetic growth profiling, strain panel (AID 1159580);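 further: tested at 20 µM; growth read once vehicle control cultures reached saturation at 30 °C; 1 = growth at the plate median or of vehicle wells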
Details: S. cerevisiae deletion strains, growth OD

SMILES: COc1cccc(-c2cc(=O)c3ccc(OC)cc3o2)c1
- normalized growth (locus YAL013W, strain DEP1, stronger effect = lower value): 0.93
- normalized growth (locus YAL021C, strain ccr4, stronger effect = lower value): 0.964
- normalized growth (locus YAL026C, strain drs2, stronger effect = lower value): 0.936
- normalized growth (locus YAL030W, strain snc1, stronger effect = lower value): 0.943
- normalized growth (locus YBL061C, strain skt5, stronger effect = lower value): 0.929
- normalized growth (locus YBR009C, strain hhf1, stronger effect = lower value): 0.891 (active)
- normalized growth (locus YBR021W, strain FUR4, stronger effect = lower value): 0.942
- normalized growth (locus YBR023C, strain chs3, stronger effect = lower value): 0.897 (active)
- normalized growth (locus YBR171W, strain sec66, stronger effect = lower value): 0.916
- normalized growth (locus YBR229C, strain ROT2, stronger effect = lower value): 0.959
- normalized growth (locus YBR231C, strain swc5, stronger effect = lower value): 0.922
- normalized growth (locus YBR279W, strain paf1, stronger effect = lower value): 0.944
- normalized growth (locus YCL011C, strain gbp2, stronger effect = lower value): 0.938
- normalized growth (locus YCL016C, strain dcc1, stronger effect = lower value): 0.96
- normalized growth (locus YCL061C, strain MRC1, stronger effect = lower value): 0.944
- normalized growth (locus YCL069W, strain vba3, stronger effect = lower value): 0.947
- normalized growth (locus YCR088W, strain abp1, stronger effect = lower value): 0.938
- normalized growth (locus YDL005C, strain med2, stronger effect = lower value): 0.973
- normalized growth (locus YDL035C, strain GPR1, stronger effect = lower value): 0.922
- normalized growth (locus YDL040C, strain nat1, stronger effect = lower value): 0.948
- normalized growth (locus YDL074C, strain BRE1, stronger effect = lower value): 0.837
- normalized growth (locus YDL101C, strain DUN1, stronger effect = lower value): 0.954
- normalized growth (locus YDL134C, strain PPH21, stronger effect = lower value): 0.978
- normalized growth (locus YDL185W, strain tfp1, stronger effect = lower value): 0.978
- normalized growth (locus YDL192W, strain arf1, stronger effect = lower value): 1.04
- normalized growth (locus YDR001C, strain nth1, stronger effect = lower value): 0.935
- normalized growth (locus YDR069C, strain doa4, stronger effect = lower value): 0.96
- normalized growth (locus YDR101C, strain arx1, stronger effect = lower value): 1.04
- normalized growth (locus YDR137W, strain rgp1, stronger effect = lower value): 0.929
- normalized growth (locus YDR150W, strain NUM1, stronger effect = lower value): 0.951
- normalized growth (locus YDR159W, strain sac3, stronger effect = lower value): 0.921
- normalized growth (locus YDR162C, strain NBP2, stronger effect = lower value): 0.926
- normalized growth (locus YDR195W, strain ref2): 1.05
- normalized growth (locus YDR297W, strain sur2, stronger effect = lower value): 0.955
- normalized growth (locus YDR318W, strain mcm21, stronger effect = lower value): 0.972
- normalized growth (locus YDR334W, strain swr1, stronger effect = lower value): 0.943
- normalized growth (locus YDR335W, strain msn5, stronger effect = lower value): 0.965
- normalized growth (locus YDR388W, stronger effect = lower value): 1.04
- normalized growth (locus YDR392W, strain spt3, stronger effect = lower value): 0.623 (active)
- normalized growth (locus YDR502C, strain sam2, stronger effect = lower value): 1.04
- normalized growth (locus YEL003W, strain gim4, stronger effect = lower value): 0.962
- normalized growth (locus YEL037C, strain rad23, stronger effect = lower value): 0.952
- normalized growth (locus YEL061C, strain CIN8 (second series), stronger effect = lower value): 0.958
- normalized growth (locus YEL061C, strain CIN8, stronger effect = lower value): 0.964
- normalized growth (locus YER015W, strain faa2, stronger effect = lower value): 0.953
- normalized growth (locus YER016W, strain bim1, stronger effect = lower value): 0.952
- normalized growth (locus YER110C, stronger effect = lower value): 1.16 [resistant] (active)
- normalized growth (locus YER111C, strain swi4, stronger effect = lower value): 0.957
- normalized growth (locus YER155C, strain BEM2 (second series), stronger effect = lower value): 0.699 (active)
- normalized growth (locus YER155C, strain BEM2, stronger effect = lower value): 1.06
- normalized growth (locus YER167W, strain BCK2, stronger effect = lower value): 0.907
- normalized growth (locus YFR010W, strain ubp6, stronger effect = lower value): 0.961
- normalized growth (locus YGL078C, strain dbp3, stronger effect = lower value): 1.05
- normalized growth (locus YGL086W, strain mad1, stronger effect = lower value): 0.934
- normalized growth (locus YGL167C, strain pmr1, stronger effect = lower value): 0.938
- normalized growth (locus YGL173C, strain kem1, stronger effect = lower value): 0.966
- normalized growth (locus YGL227W, strain vid30, stronger effect = lower value): 0.946
- normalized growth (locus YGL240W, strain doc1, stronger effect = lower value): 0.837 (active)
- normalized growth (locus YGL248W, strain PDE1, stronger effect = lower value): 0.946
- normalized growth (locus YGL253W, strain hxk2, stronger effect = lower value): 0.903 (active)
- normalized growth (locus YGR078C, strain PAC10, stronger effect = lower value): 0.945
- normalized growth (locus YGR135W, strain pre9, stronger effect = lower value): 1.08
- normalized growth (locus YGR229C, strain SMI1, stronger effect = lower value): 0.722 (active)
- normalized growth (locus YGR252W, strain gcn5, stronger effect = lower value): 0.884
- normalized growth (locus YHR013C, strain ard1, stronger effect = lower value): 0.852
- normalized growth (locus YHR027C, strain rpn1, stronger effect = lower value): 0.968
- normalized growth (locus YHR030C, strain SLT2, stronger effect = lower value): 0.82 (active)
- normalized growth (locus YHR079C, strain IRE1 (second series), stronger effect = lower value): 1.08 [resistant] (active)
- normalized growth (locus YHR094C, strain hxt1, stronger effect = lower value): 1.15 [resistant] (active)
- normalized growth (locus YHR129C, strain ARP1, stronger effect = lower value): 1.03
- normalized growth (locus YHR142W, strain chs7, stronger effect = lower value): 0.793 (active)
- normalized growth (locus YHR200W, strain rpn10, stronger effect = lower value): 1.04
- normalized growth (locus YIL066C, strain RNR3, stronger effect = lower value): 0.961
- normalized growth (locus YIL073C, strain SPO22, stronger effect = lower value): 0.834
- normalized growth (locus YIL125W, strain kgd1, stronger effect = lower value): 0.964
- normalized growth (locus YIR030C, strain dcg1, stronger effect = lower value): 1.14 [resistant] (active)
- normalized growth (locus YJL092W, strain hpr5, stronger effect = lower value): 0.954
- normalized growth (locus YJL095W, strain BCK1 (second series), stronger effect = lower value): 0.916 (active)
- normalized growth (locus YJL095W, strain BCK1, stronger effect = lower value): 0.656 (active)
- normalized growth (locus YJL115W, strain asf1, stronger effect = lower value): 0.954
- normalized growth (locus YJL129C, strain trk1, stronger effect = lower value): 0.95
- normalized growth (locus YJL134W, strain LCB3, stronger effect = lower value): 0.965
- normalized growth (locus YJL154C, strain vps35, stronger effect = lower value): 0.959
- normalized growth (locus YJL164C, strain tpk1, stronger effect = lower value): 0.928
- normalized growth (locus YJL166W, strain qcr8, stronger effect = lower value): 0.905
- normalized growth (locus YJL168C, strain set2, stronger effect = lower value): 1.04
- normalized growth (locus YJL187C, strain SWE1 (second series), stronger effect = lower value): 0.942
- normalized growth (locus YJL187C, strain SWE1, stronger effect = lower value): 0.949
- normalized growth (locus YJR043C, strain POL32, stronger effect = lower value): 0.866
- normalized growth (locus YJR075W, strain HOC1, stronger effect = lower value): 0.994
- normalized growth (locus YKL009W, strain mrt4, stronger effect = lower value): 0.828 (active)
- normalized growth (locus YKL068W, stronger effect = lower value): 0.931 (active)
- normalized growth (locus YKL085W, strain MDH1 (second series), stronger effect = lower value): 0.845 (active)
- normalized growth (locus YKL085W, strain MDH1, stronger effect = lower value): 0.845 (active)
- normalized growth (locus YKL160W, strain elf1, stronger effect = lower value): 0.933
- normalized growth (locus YKL190W, strain CNB1, stronger effect = lower value): 0.952
- normalized growth (locus YKR001C, strain vps1, stronger effect = lower value): 1.06
- normalized growth (locus YKR026C, strain gcn3, stronger effect = lower value): 0.91 (active)
- normalized growth (locus YKR091W, strain srl3, stronger effect = lower value): 0.958
- normalized growth (locus YLL001W, strain dnm1, stronger effect = lower value): 0.922
- normalized growth (locus YLL026W, stronger effect = lower value): 0.94
- normalized growth (locus YLL041C, strain sdh2, stronger effect = lower value): 0.951
- normalized growth (locus YLR027C, strain aat2, stronger effect = lower value): 0.934
- normalized growth (locus YLR039C, strain RIC1, stronger effect = lower value): 0.983
- normalized growth (locus YLR058C, strain SHM2, stronger effect = lower value): 0.999
- normalized growth (locus YLR102C, strain apc9, stronger effect = lower value): 1.03
- normalized growth (locus YLR221C, strain rsa3, stronger effect = lower value): 0.91
- normalized growth (locus YLR258W, strain gsy2, stronger effect = lower value): 0.93
- normalized growth (locus YLR262C, strain YPT6 (second series), stronger effect = lower value): 0.916
- normalized growth (locus YLR262C, strain YPT6, stronger effect = lower value): 0.989
- normalized growth (locus YLR268W, strain sec22, stronger effect = lower value): 0.994
- normalized growth (locus YLR320W, strain mms22, stronger effect = lower value): 0.824 (active)
- normalized growth (locus YLR330W, strain CHS5, stronger effect = lower value): 1.02
- normalized growth (locus YLR342W, strain FKS1 (second series), stronger effect = lower value): 0.839
- normalized growth (locus YLR342W, strain FKS1, stronger effect = lower value): 0.951
- normalized growth (locus YLR357W, strain rsc2, stronger effect = lower value): 0.856
- normalized growth (locus YLR370C, strain arc18, stronger effect = lower value): 0.948
- normalized growth (locus YLR371W, strain rom2, stronger effect = lower value): 0.965
- normalized growth (locus YLR384C, strain iki3, stronger effect = lower value): 0.962
- normalized growth (locus YLR418C, strain cdc73, stronger effect = lower value): 0.948
- normalized growth (locus YML016C, strain PPZ1, stronger effect = lower value): 0.998
- normalized growth (locus YML032C, strain rad52, stronger effect = lower value): 0.954
- normalized growth (locus YML120C, strain ndi1, stronger effect = lower value): 0.92
- normalized growth (locus YML124C, strain tub3, stronger effect = lower value): 1.13 [resistant] (active)
- normalized growth (locus YMR058W, strain fet3, stronger effect = lower value): 0.938
- normalized growth (locus YMR078C, strain ctf18, stronger effect = lower value): 1.1 [resistant] (active)
- normalized growth (locus YMR125W, strain sto1, stronger effect = lower value): 0.941
- normalized growth (locus YMR129W, stronger effect = lower value): 0.971
- normalized growth (locus YMR205C, strain PFK2, stronger effect = lower value): 0.871 (active)
- normalized growth (locus YMR223W, strain ubp8, stronger effect = lower value): 1
- normalized growth (locus YMR231W, strain pep5, stronger effect = lower value): 0.97
- normalized growth (locus YMR263W, strain SAP30, stronger effect = lower value): 0.896
- normalized growth (locus YMR307W, strain GAS1, stronger effect = lower value): 0.734
- normalized growth (locus YNL067W, strain RPL9B, stronger effect = lower value): 0.944
- normalized growth (locus YNL071W, strain lat1, stronger effect = lower value): 0.813 (active)
- normalized growth (locus YNL128W, strain TEP1, stronger effect = lower value): 1.02
- normalized growth (locus YNL153C, strain GIM3, stronger effect = lower value): 0.997
- normalized growth (locus YNL209W, strain ssb2, stronger effect = lower value): 0.977
- normalized growth (locus YNL233W, strain BNI4, stronger effect = lower value): 0.942
- normalized growth (locus YNL248C, strain rpa49, stronger effect = lower value): 0.927
- normalized growth (locus YNL250W, strain rad50, stronger effect = lower value): 0.969
- normalized growth (locus YNL271C, strain bni1, stronger effect = lower value): 0.938
- normalized growth (locus YNL298W, strain CLA4, stronger effect = lower value): 0.924
- normalized growth (locus YNL307C, strain MCK1, stronger effect = lower value): 0.842 (active)
- normalized growth (locus YNL322C, strain KRE1 (second series), stronger effect = lower value): 0.959
- normalized growth (locus YNL322C, strain KRE1, stronger effect = lower value): 0.958
- normalized growth (locus YNR049C, strain mso1, stronger effect = lower value): 0.953
- normalized growth (locus YNR052C, strain pop2, stronger effect = lower value): 1.14 [resistant] (active)
- normalized growth (locus YOL006C, strain TOP1, stronger effect = lower value): 0.659
- normalized growth (locus YOL012C, strain htz1): 0.755
- normalized growth (locus YOL147C, strain pex11, stronger effect = lower value): 1.08 [resistant] (active)
- normalized growth (locus YOR001W, strain rrp6, stronger effect = lower value): 0.94
- normalized growth (locus YOR061W, strain CKA2, stronger effect = lower value): 0.951
- normalized growth (locus YOR069W, strain VPS5, stronger effect = lower value): 0.958
- normalized growth (locus YOR070C, strain gyp1, stronger effect = lower value): 0.942
- normalized growth (locus YOR080W, strain dia2, stronger effect = lower value): 0.947
- normalized growth (locus YOR083W, strain WHI5, stronger effect = lower value): 0.91
- normalized growth (locus YOR106W, strain vam3, stronger effect = lower value): 0.922
- normalized growth (locus YOR136W, strain idh2, stronger effect = lower value): 1.18 [resistant] (active)
- normalized growth (locus YOR144C, strain elg1, stronger effect = lower value): 1.18 [resistant] (active)
- normalized growth (locus YOR184W, strain ser1, stronger effect = lower value): 0.959
- normalized growth (locus YOR265W, strain rbl2, stronger effect = lower value): 0.942
- normalized growth (locus YOR270C, strain vph1, stronger effect = lower value): 0.71 (active)
- normalized growth (locus YOR290C, strain snf2, stronger effect = lower value): 0.84 (active)
- normalized growth (locus YOR316C, strain cot1, stronger effect = lower value): 1.1 [resistant] (active)
- normalized growth (locus YPL051W, strain arl3, stronger effect = lower value): 0.932
- normalized growth (locus YPL055C, strain LGE1, stronger effect = lower value): 0.873
- normalized growth (locus YPL078C, strain atp4, stronger effect = lower value): 0.91
- normalized growth (locus YPL106C, strain sse1, stronger effect = lower value): 0.84 (active)
- normalized growth (locus YPL240C, strain hsp82, stronger effect = lower value): 0.952
- normalized growth (locus YPL241C, strain CIN2, stronger effect = lower value): 0.966
- normalized growth (locus YPR119W, strain clb2, stronger effect = lower value): 1.03
- normalized growth (locus YPR141C, strain kar3, stronger effect = lower value): 1
- normalized growth (locus YPR163C, strain tif3, stronger effect = lower value): 1.03
- normalized growth (locus YPR167C, strain met16, stronger effect = lower value): 1.04
- normalized growth (strain wtn01, stronger effect = lower value): 1.05
